# Screening results deposited in PubChem BioAssay by National Center for Advancing Translational Sciences (NCATS).
# Shown are actives, neighbours in structure and some others; about 7.9% of the full set was active somewhere.
# SW480 rereplic: DNA re-replication induction in SW480 cells; SW480 DNA re-replication, Hoechst DNA content imaging, 48 h; Potency, µM (highest dose often 46.1 µM), for inactives: top-dose re-replication activation, hits mostly activators; 340,000 tested, 1.8% active; AID 624297; also: % of control where 0% means no effect; nearly all actives have a fitted effect of over 55% in size
#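 250 cells/well; 23 nL cpd via pin tool; 48 hr, 37 C, 5% CO2; Hoechst 40 min; imager read of total nuclear intensity, ex 405/em 500-530 nm.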
# MCF10A rereplic: inducers of DNA re-replication in MCF 10A breast cells | MCF 10A DNA re-replication, Hoechst nuclear intensity, 48 h | Potency, µM (highest dose often 46.1 µM), inactives show top-dose activity, positive = re-replication, actives largely listed as activators | 350,000 tested, 2.9% active; also: % of control where 0% means no effect; nearly all actives have a fitted effect of over 50% in size
# KB-V1 cytotox: kills drug-selected multidrug resistant KB-V1 cells; AID 1347076; 400,000 tested, 3.4% active; KB-V1 MDR cells viability, CellTiter-Glo, 72 h; Potency, µM (titrated, usually from 46.1 µM), actives largely listed as cytotoxic; also: % is scaled to controls: 0 for no effect and ±100 for the full control effect; nearly all actives have a fitted effect of over 60% in size
#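 KB-V1 MDR subline cells in DMEM (phenol-red free, 10% FBS) exposed to compounds in qHTS concentration series for 72 h at 37 degrees C. Viability read by CellTiter-Glo luminescence; concentration-effect curves fitted after normalization and correction.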
# KB-3-1 cytotox: kills parental KB-3-1 adenocarcinoma cells | KB-3-1 viability, CellTiter-Glo ATP luminescence, 72 h | 400,000 tested, 1.4% active | Potency, µM (doses to about 46.1 µM), hits mostly cytotoxic; also: % is scaled to controls: 0 for no effect and ±100 for the full control effect; nearly all actives have a fitted effect of over 60% in size
#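 Multi-concentration cytotoxicity screen in KB-3-1 cells grown in DMEM lacking phenol red with 10% FBS. After 72 h at 37 °C with compound, ATP-dependent luminescence was recorded.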
# HT1080 IDH1KD tx: kills HT-1080 cells with IDH1 knockdown. HT-1080 IDH1 knockdown viability, ATP luminescence, 48 h. Potency, µM (top dose mostly 46.1 µM), without a hit: top-dose activity, negative = toxicity, hits mostly cytotoxic. 360,000 tested, 2% active;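 also: 0% = DMSO wells and -100% = cell-free medium wells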
#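 Assay cells: HT-1080 with IDH1 knockdown, 750 per well, RPMI/5% FBS. Exposure: 48 h at 37 °C following 2 h pre-incubation. Read: CellTiter-Glo luminescence; fitted concentration-response, curve class assigned.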
# HT1080-NT tox: kills 2HG-producing HT-1080-NT fibrosarcoma cells; HT-1080-NT fibrosarcoma viability, CellTiter-Glo ATP luminescence, 48 h; Potency, µM (top dose mostly 46.1 µM), inactives show at the top dose activity, negative = less viability, usual class: cytotoxic; 360,000 tested, 1.6% active; AID 686970;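 also: NT is the 2HG producing partner of a matched IDH1 knockdown line; 0% = DMSO-treated cells and -100% = media-only wells without cells; nearly all actives have a fitted effect of over 55% in size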
#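 Compounds were tested in concentration-response format on HT-1080-NT cells for 48 hours at 37 degrees C. Cell viability came from CellTiter-Glo luminescence; curves were classified by r2, response magnitude and activity.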
# * marks the source's active call; other numbers are inactive results; i = inactive; ? = inconclusive; . = not tested or not shown. Calls follow the shape of the dose curve; as a rule, active = well fitted curve in the direction sought with a large enough effect; inconclusive = small, poorly fitted or top-dose-only effect, or another doubt; inactive = no such curve, though single readings can be large; an effect the other way counts as inactive or inconclusive. Potency is read from the fitted curve at half-maximal effect.
SMILES,SW480 rereplic,MCF10A rereplic,KB-V1 cytotox,KB-3-1 cytotox,HT1080 IDH1KD tx,HT1080-NT tox
CCC(C)N1C(=O)/C(=C/c2c(NCCCOC(C)C)nc3c(C)cccn3c2=O)SC1=S (configuration not stated),-2%,4%,6.5µM*,i,13%,14%
NC(=O)C1(N2CCCCC2)CCN(S(=O)(=O)c2cc(Cl)sc2Cl)CC1,-9%,13%,i,i,-2%,?
CCOc1cc(/C=C2\SC(=N)N(c3nccs3)C2=O)ccc1OCCN1CCOCC1,?,8%,7.3µM*,i,?,-27%
Cc1c(Cl)sn(-c2ccc(Cl)cc2)c1=O,1.8µM*,3.3µM*,?,16µM*,2.6µM*,26µM*
CCCCN(CCCC)S(=O)(=O)c1ccc(NC(=O)c2ccc([N+](=O)[O-])cc2Cl)cc1,0%,-2%,16µM*,?,?,-30%
CCCCNC(=O)C[C@@H]1C[C@@]2(C(=O)OC)CCCCC=C2N(Cc2ccc3c(c2)OCO3)C1=O,.,.,?,i,2%,-4%
Cc1cccc(/C=C/c2onc(C)c2[N+](=O)[O-])n1,?,7.3µM*,?,10µM*,6.5µM*,?
CC1=C(C(=O)N(C(C)C)C(C)C)CC(CC(=O)NCCCN(C)C)C(=O)N1CCCN1CCCC1=O (configuration not stated),.,.,i,i,18%,20%
O=C(Nc1ccc2c(c1)OCCO2)c1ccc2nccnc2c1,1%,7.3µM*,i,i,-6%,-1%
O=C1CCCC2=C1C(c1ccco1)Nc1ccc3ccccc3c12 (configuration not stated),-34%,0%,21µM*,i,?,-10%
CC(C)C[C@H]1CNC(=S)N1C[C@H]1CCCN1C[C@H](CC(C)C)N1C[C@H](Cc2ccc(O)cc2)N(CCc2ccccc2)C1=S,.,.,?,?,?,18µM*
Cc1ccc(/C(N)=N/OC(=O)C23CC4CC(CC(C4)C2)C3)cc1,1%,18µM*,?,?,6%,16%
COc1ccc(S(=O)(=O)N(C)C)cc1NC(=O)CSc1nncs1,-6%,-2%,?,i,3%,10%
C=CCn1cccc(C(=O)Nc2ccc(OC)c(Cl)c2)c1=O,25%,11%,?,i,-3%,0%
Cc1cc(=O)n2[nH]c(C)c(-c3ccccc3)c2n1,-4%,-6%,?,i,8%,-2%
O=C(COc1ccccc1)N/N=C/c1sc(=O)n(Cc2cccc(C(=O)O)c2)c1Cl,-5%,-15%,i,i,0%,2%
Cc1[nH]c2c(C)cccc2c1CCNC(=O)c1ccc2c(c1[N+](=O)[O-])C(=O)c1ccccc1C2=O,18µM*,7.9µM*,i,?,21µM*,16µM*
CC[N+](CC)(CCCCS(=O)(=O)[O-])CCNP1(=O)C=C(c2ccccc2)OC(c2ccccc2)=C1,-31%,-8%,i,i,2%,0%
CC(C)(C)c1ccc(CCC(CC(=O)O)CC(=O)O)cc1,-162%,2%,i,i,0%,2%
COc1cc(-c2cc(=O)c3c(O)c(OC)c(OC)cc3o2)cc(OC)c1O,8%,-2%,i,i,?,?
Cc1cc(C)nc(N2CCC(C(=O)N3CCN(c4cc(Cl)ccc4C)CC3)CC2)n1,?,?,4.1µM*,?,?,?
FC(F)(F)c1cccc(Cn2nnnc2-c2cccc(C(F)(F)F)c2)c1,0%,?,15µM*,i,-25%,-9%
O=C(Oc1ccc(=O)n(-c2ccccc2)n1)c1ccccc1,-4%,?,i,i,-4%,-8%
